Active and inactive are the calls of the source. Entries that show only a call come without a potency. The call rests on the fitted dose curve.
Experiment: qHTS assay to identify small molecule agonists of the sonic hedgehog signaling (Shh) pathway (AID 1259368); further: nearly all actives have a fitted effect of over 15% in size
Details: NIH/3T3 Gli1-Luc reporter, luciferase, 24 h; series mostly up to 92.4 µM
Procedure, shortened: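 Quantitative high-throughput format using a Gli1-driven firefly luciferase reporter line derived from NIH/3T3 cells. After a 24 hr compound treatment at 37 C and 5% CO2, luminescence reported Gli1 response element activity.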
For `CC(C(=O)O)c1ccc2c(c1)Cc1cccnc1O2` (centres undefined), the Potency was “inactive”.
In the case of `Cc1cc(SC2=C(O)C[C@@](CCc3ccc(N)cc3)(C(C)C)OC2=O)c(C(C)(C)C)cc1CO`, the Potency is reported as “inactive”.
With `CCN(CCCCOC(=O)c1ccc(OC)c(OC)c1)C(C)Cc1ccc(OC)cc1` (centres undefined) the Potency was “inactive”.
For `CC(C)CCCCCCCOC(=O)c1ccc(C(=O)OCCCCCCCC(C)C)c(C(=O)OCCCCCCCC(C)C)c1`, the Potency was “inactive”.
In the case of `Cc1ccc(NC(=O)c2ccc(CN3CCN(C)CC3)cc2)cc1Nc1nccc(-c2cccnc2)n1`, the Potency is reported as “inactive”.
For `CCn1nc(Cc2ccccc2)cc1C1CCN(C[C@H]2C[C@H](N(C)[C@@H](C(=O)O)C(C)C)C[C@@H]2c2cccc(F)c2)CC1`, the Potency was “inactive”.
In the case of `O=C(Cl)c1cc(Cl)cc(Cl)c1`, the Potency is reported as “inactive”.
With `O=C(N[C@@H](Cc1ccccc1)[C@@H](O)C(=O)N1C[C@@H](O)[C@@H](O)C1)c1cc2cc(Cl)ccc2[nH]1` the Potency was “inactive”.
With `CC(C)(C)NCC(O)COc1ccc(NC(=O)NC2CCCCC2)cc1` (centres undefined) the Potency was “inactive”.
In the case of `CC(C)(Cc1c[nH]c2ccccc12)NCC(O)COc1ccccc1C#N` (centres undefined), the Potency is reported as “inactive”.
With `CCOC(=O)CC(O)(CC(=O)OCC)C(=O)OCC` the Potency was “inactive”.
For `CC1=C(C)C(=O)C(CCCCC#CCCCC#CCO)=C(C)C1=O`, the Potency was “inactive”.
In the case of `C[C@H](CN1CCCC1)C(=O)c1ccc(C(F)(F)F)cc1`, the Potency is reported as “inactive”.
With `C=CC(C)CCC=C(C)C` (centres undefined) the Potency was “inactive”.
With `O=C(c1ccc(Cl)cc1)c1ccc(Cl)cc1` the Potency was “inactive”.
With `CCC(=O)O[C@]1(C(=O)COC)[C@@H](C)C[C@H]2[C@@H]3CCC4=CC(=O)C=C[C@]4(C)C3(F)[C@@H](O)C[C@@]21C` (some centres undefined) the Potency was 13.3 µM (active).
In the case of `COC(=O)C(C)(C)C`, the Potency is reported as “inactive”.
With `C=C[Si](OCC)(OCC)OCC` the Potency was “inactive”.
For `Oc1ccc(Oc2ccccc2)cc1`, the Potency was “inactive”.
With `C=CC(O)CCCCC` (centres undefined) the Potency was “inactive”.
With `O=C1c2ccccc2C(=O)C1c1ccc2ccccc2n1` the Potency was 0.121 µM (active).
With `O=C(OCCOCCOCCOC(=O)c1ccccc1)c1ccccc1` the Potency was “inactive”.
For `c1ccc(CN(Cc2ccccc2)Cc2ccccc2)cc1`, the Potency was “inactive”.
In the case of `CCCCCCCCCCCCSCCOCCO`, the Potency is reported as “inactive”.
With `CC(C)=CCC/C(C)=C/C=N/O` the Potency was “inactive”.
With `Cc1c(N=C=O)cccc1N=C=O` the Potency was “inactive”.
In the case of `CCC(CC)C(=O)O`, the Potency is reported as “inactive”.
In the case of `C=C[Si]1(C)O[Si](C)(C=C)O[Si](C)(C=C)O[Si](C)(C=C)O1` (centres undefined), the Potency is reported as “inactive”.
With `CCOC(C)OCC` the Potency was “inactive”.

— PubChem BioAssay (Tox21)
Potency means the concentration at half of the fitted maximal effect.
